# 12-hLO inh – qHTS Assay for Inhibitors of 12-hLO (12-human lipoxygenase) | Polyunsaturated fatty acid lipoxygenase ALOX12 (Homo sapiens), P18054 | Potency, µM (highest dose often 57.1 µM), without a hit: at the top dose activity change, negative = inhibition, actives largely listed as inhibitors | purified 12-hLO, xylenol orange hydroperoxide absorbance | 150,000 compounds, 0.12% hits; note: nearly all actives have a fitted effect of over 55% in size
# Target sequence (P18054 whole entry, looked up): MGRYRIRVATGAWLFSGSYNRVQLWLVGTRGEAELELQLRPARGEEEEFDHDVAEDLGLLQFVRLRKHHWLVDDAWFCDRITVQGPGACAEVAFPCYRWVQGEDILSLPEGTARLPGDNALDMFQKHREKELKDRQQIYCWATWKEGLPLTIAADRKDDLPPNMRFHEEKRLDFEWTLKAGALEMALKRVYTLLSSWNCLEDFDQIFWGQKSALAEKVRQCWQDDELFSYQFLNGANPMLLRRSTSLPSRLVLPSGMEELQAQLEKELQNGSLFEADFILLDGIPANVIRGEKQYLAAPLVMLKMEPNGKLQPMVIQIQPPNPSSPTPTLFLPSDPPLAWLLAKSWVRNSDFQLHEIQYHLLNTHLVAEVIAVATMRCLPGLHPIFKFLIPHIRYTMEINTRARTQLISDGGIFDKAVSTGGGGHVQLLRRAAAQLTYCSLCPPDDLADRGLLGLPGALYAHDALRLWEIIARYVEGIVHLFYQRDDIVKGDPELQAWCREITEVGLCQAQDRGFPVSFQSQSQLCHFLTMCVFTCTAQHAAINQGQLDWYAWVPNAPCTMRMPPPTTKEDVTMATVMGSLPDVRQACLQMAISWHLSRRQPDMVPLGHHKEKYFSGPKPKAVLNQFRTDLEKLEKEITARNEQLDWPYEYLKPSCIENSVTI
#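 Lipoxygenase turnover measured by absorbance at 573 and 405 nm after Fe-XO development. Human 12hLO 150 nM, arachidonate 40 uM, pH 7.0 Hepes buffer with detergent; 15 min compound preincubation, 30 min reaction.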
# p53ts 32C tox – qHTS Screen for Compounds that Selectively Target Cancer Cells with p53 Mutations: Cytotoxicity of p53ts Cells at the Permissive Temperature; H1299-p53A138V at 32C, ATP luminescence viability, 24 h; Potency, µM (top dose mostly 46.1 µM), for inactives: at the highest dose activity change, negative = cytotoxicity, most hits filed as cytotoxic; 130,000 compounds, 0.93% hits; AID 924, 2007;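 note: 0% = DMSO and -100% = full killing by reference compound; nearly all actives have a fitted effect of over 55% in size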
#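 Cells: H1299 p53ts (A138V), 600/well, pre-incubated 16–30 h at 37C. Cpd up to 46 uM, 24 h, 32C. Readout: ATPlite luminescence, 20 min RT. Normalization: DMSO vs tamoxifen 100 uM. AC50 by Hill equation.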
# HPGD inh – qHTS Assay for Inhibitors of HPGD (15-Hydroxyprostaglandin Dehydrogenase). purified HPGD, NADH fluorescence kinetic, PGE2 substrate. Potency, µM, for the others: top-dose activity change, negative = inhibition, most hits filed as inhibitors. 15-hydroxyprostaglandin dehydrogenase [NAD(+)] (Homo sapiens), P15428. 150,000 compounds, 4.3% hits. AID 894, 2007; active = well fitted inhibition curve with a large enough effect, not every such curve was filed as active; inconclusive = small, poorly fitted or top-dose-only effect, or another doubt; inactive = no such curve, though single readings can be large or run the other way
#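 NADH formation kinetics: reaction with 30 uM PGE2 and 1 mM NAD+ (final), 20 nM enzyme, Tris-HCl pH 8 with Tween 20, after 15 min compound preincubation at room temperature. Fluorescence change, last versus first of five reads.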
# p53ts 39C tox – qHTS Screen for Compounds that Selectively Target Cancer Cells with p53 Mutations: Cytotoxicity of p53ts Cells at the Nonpermissive Temperature; AID 902, 2007; H1299-p53A138V viability at 39C, ATP luminescence, 24 h; 130,000 compounds, 1.5% hits; Potency, µM (series often up to 46.1 µM), for inactives: top-dose activity change, negative = cell killing, most hits filed as cytotoxic; note: nearly all actives have a fitted effect of over 55% in size
# * hit, by the source's call; ? = inconclusive; nt = not tested or not shown; [ ] = another dose, or the depositor's remark. Only some compounds are listed: those with a hit (about 4.4% of all), similar ones and a draw of the others. Unless noted, calls come from the whole dose curve; as a rule, active = well fitted curve in the direction sought with a large enough effect; inconclusive = small, poorly fitted or top-dose-only effect, or another doubt; inactive = no such curve, though single readings can be large; an effect the other way counts as inactive or inconclusive. Unless noted, % is set by controls: 0 for no effect and ±100 for the full control effect; potency is the fitted concentration of half-maximal effect.
SMILES,12-hLO inh,p53ts 32C tox,HPGD inh,p53ts 39C tox
CCOC(=O)C1CCC(CN(Cc2ccc(OC)cc2)S(=O)(=O)c2ccc(F)c(C(=O)Nc3c(C)cccc3C)c2)CC1 (stereo not drawn),nt,2.4%,nt,-23.5%
Cc1cccc(N=Cc2cc3c(cc2[N+](=O)[O-])OCO3)c1,?,nt,-20.3%,nt
CN(c1ccccc1)c1ccc(/C=C(\CCC(=O)O)c2nc3ccccc3s2)cc1[N+](=O)[O-],-0.7%,nt,25.1µM*,nt
COc1ccc(CSc2nc(C)cc(=O)[nH]2)cc1Br,-3.8%,9.9%,15.8µM*,2.3%
CCN(CC)C(=O)c1sc2c(c1C)c(=O)n(Cc1ccccc1)c(=O)n2CC(=O)Nc1ccc(OC)cc1,nt,46.5%,nt,28.0%
O=C1C=CC2=C3c4cc(O)c(O)cc4CC3(O)COC2=C1O (stereo not drawn),?,-10.9%,25.1µM*,-25.5%
OCC#CCSc1nnc(-c2ccc(Br)cc2)o1,-1.9%,-29.6%,-0.6%,?
COc1ccc(C2CC(=O)c3cc(-c4nc(-c5ccc(Cl)cc5)cs4)c(=O)[nH]c3C2)cc1 (stereo not drawn),nt,14.2%,nt,10.4%
CC1CCc2nc(NC(=O)c3ccco3)sc2C1 (stereo not drawn),-1.1%,2.51µM*,-14.3%,2.51µM*
Cc1ccc(-c2cc(C(=O)NC3=NCCS3)c3cc(Br)ccc3n2)o1,5.5%,-0.3%,2.51µM*,-5.7%
CCOc1ccc(OCc2ccc(C(=O)NCC3CCCO3)o2)cc1 (stereo not drawn),3.3%,5.1%,-29.1%,-1.5%
O=C(O)CC1S/C(=N/N=C/c2ccc(-c3ccc(Cl)cc3[N+](=O)[O-])o2)NC1=O (stereo not drawn),?,nt,8.91µM*,nt
COc1cccc(-c2cc(=O)c3ccccc3o2)c1N,-9.9%,7.94µM*,12.6µM*,5.01µM*
CCCCn1c(NC(=O)c2ccc(F)cc2)c(C#N)c2nc3ccccc3nc21,nt,-9.5%,nt,13.0%
COc1ccc(C2=NCC(CSc3nnc(-c4ccc5c(c4)OCO5)o3)S2)cc1 (stereo not drawn),-15.2%,-22.8%,22.4µM*,-24.3%
COc1ccc(Oc2ncnc3c2ncn3Cc2ccccc2)cc1,0.0%,-0.4%,8.91µM*,5.3%
O=C(CSc1cn(CCNC(=O)c2cccs2)c2ccccc12)NC1CCCC1,0.4%,nt,20µM*,nt
Cc1ccc(-c2ccc(/C=N/N3C(=O)C4C5C=CC(C6CC56)C4C3=O)o2)c([N+](=O)[O-])c1 (stereo not drawn),-3.0%,nt,12.6µM*,nt
COC(=O)c1cc2ccc(OC)c(OC)c2c(=O)s1,9.8%,6.5%,-14.6%,-11.3%
CCOC(=O)CCNC(=O)c1ccccc1Br,0.7%,-4.7%,17.8µM*,13.9%
CCOc1ccc(NC(=S)NC(=O)/C=C/c2ccc(OC)c(OC)c2)c([N+](=O)[O-])c1,-8.0%,nt,22.4µM*,nt
COc1ccc(C2=NOC(C(=O)NCc3ccco3)C2)cc1 (stereo not drawn),5.3%,nt,?,nt
O=S(=O)(NCc1cn2ccsc2n1)c1cccs1,2.4%,21.1%,-11.8%,7.7%
CCOC(=O)Nc1cc(Br)c2c(c1)OCCO2,-5.7%,nt,14.1µM*,nt
CC(C)OCCCn1c(SCc2ccccc2C#N)nc2c(sc3ccccc32)c1=O,nt,12.6%,nt,-12.5%
SMILES,12-hLO inh,p53ts 32C tox,HPGD inh,p53ts 39C tox
COc1ccc(N2CC(NC(=O)CCc3ccccc3)CC2=O)cc1OC (stereo not drawn),nt,-5.7%,nt,-1.0%
COc1ccccc1N1CCN(Cc2cc(Br)c(O)c3ncccc23)CC1,-17.2%,-18.5%,-5.0%,15.8µM*
COc1cc(Sc2ccc(C)cc2)c(OC)cc1N,-13.2%,5.5%,28.2µM*,-2.0%
CCc1nnc(NC(=O)c2ccc(S(=O)(=O)N(CC)Cc3ccccc3)cc2)o1,-25.5%,-16.0%,nt,?
CCOC(=O)c1[nH]c(C)c(C(=O)OCC(=O)N2CC(=O)Nc3ccccc32)c1C,-0.3%,nt,15.8µM*,nt
Fc1ccc(Nc2ncncc2-c2ccccc2C(F)(F)F)cc1,nt,-4.0%,nt,-9.7%
O=C(NCc1ccccc1)c1ccc(CSc2nc3cccnc3n2Cc2cccc(F)c2)cc1,nt,-15.0%,nt,nt
Cc1cccc(NC(=O)CCn2cnc3ccccc3c2=O)c1,nt,8.4%,nt,2.6%
COC(=O)CCC(=O)COc1ccccc1C#N,-0.8%,-1.1%,14.1µM*,-1.6%
COc1ccc2[nH]c3nc(SCc4nnc(-c5ccccc5)o4)nnc3c2c1,-2.6%,-3.5%,-17.2%,-23.6%
COc1ccc(-n2ncc(C(=O)NCc3ccco3)c2C2CCN(C(=O)OC(C)(C)C)CC2)cc1,nt,3.6%,nt,19.9%
CC(C)CCNC(=O)c1cccc(Nc2nc3ccccc3n3nnnc23)c1,nt,?,nt,10µM*
Cc1nn2c(C(F)(F)F)cc(-c3ccc(OC(C)C)cc3)nc2c1C#N,nt,-4.9%,nt,-23.7%
Oc1ccccc1/C=N/NC1=NCCCCC1,-8.0%,nt,?,nt
CCOC(=O)C1CCN(c2ncnc3c2cnn3-c2ccc(Cl)cc2)CC1,-0.7%,nt,?,nt
O=C(NCC1CCN(Cc2cccc(Cl)c2)CC1)Nc1cc(Cl)ccc1Cl,nt,?,nt,12.6µM*
Cc1ccccc1Nc1nnc(-c2ccc(C)c(S(=O)(=O)N3CCCCC3)c2)c2ccccc12,nt,21.6%,nt,-21.9%
CCCN(CCC)CCNC(=O)C1CCN(c2nc3ccc(CC)cc3s2)CC1,nt,12.6µM*,nt,?
CCOc1ccccc1N1CC(c2nc3ccccc3n2CCCOc2ccccc2)CC1=O (stereo not drawn),nt,-11.5%,nt,-17.9%
COc1ccc(-c2noc(CCC(=O)NC3CCCCC3)n2)cc1OC,4.5%,-1.6%,35.5µM*,11.9%
CCOc1ccc(CNC(=O)c2cc3c(=O)n(Cc4cccs4)ccc3nc2C)cc1,nt,-19.9%,nt,4.3%
NC(=O)c1c(NC(=O)CSc2nnc(-c3ccco3)n2-c2ccccc2)sc2c1CCC2,-25.4%,-16.1%,28.2µM*,-5.7%
Cc1ccc(N2CCN(C(=O)CCc3c(C)nc4ncnn4c3C)CC2)c(C)c1,nt,-6.9%,nt,-9.7%
Cc1cccc(CNc2ncncc2-c2cccc(NS(C)(=O)=O)c2)c1,-5.3%,-2.5%,15.8µM*,0.7%
CCCCC/C=C\C[C@@H]1O[C@H]1C(O)/C=C\C/C=C\CCCC(=O)O (stereo partly drawn),-0.3%,nt,-2.4%,nt
CC(C)c1ccc(/C=C/C(=O)N2CCCCCC2)cc1,-6.7%,nt,14.1µM*,nt
CCn1c(=N)c(C(=O)NC2CCCC2)cc2c(=O)n3ccccc3nc21,nt,1.5%,nt,3.3%
CC(C)NC(=S)N/N=C1\CCCCc2ccccc21,?,nt,-10.4%,21.7%
